# From PubChem BioAssay AID1159580 (chemical genetic matrix, 2015)
# In all, about 5,500 compounds went through this assay and about 2,000 (36%) were called active. About 18% were inconclusive and are not listed. Some of the results follow. Values without a mark were called inactive. Rule as the data show it: active = normalized growth mostly below about 0.91 (no sharp cut-off); inconclusive = no clear call, values can overlap the other calls; inactive = mostly above about 0.92.
# Experiment: chemical genetic growth profiling, strain panel (AID 1159580);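 also: tested at 20 µM; growth read once vehicle control cultures reached saturation at 30 °C; 1 = growth at the plate median or of vehicle wells; lower values mean less growth of the strain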
# Conditions: S. cerevisiae deletion strains, growth OD
smiles,measurement,setting,value
COC(=O)Nc1nc2ccc(C(=O)c3cccs3)cc2[nH]1,normalized growth,"locus YAL013W, strain DEP1, active compounds read low",1.03
same,normalized growth,"locus YAL040C, strain CLN3, active compounds read low",0.635 (active)
same,normalized growth,"locus YCL061C, strain MRC1 (second series), active compounds read low",1.01
same,normalized growth,"locus YDR150W, strain NUM1, active compounds read low",0.994
same,normalized growth,"locus YDR363W, strain ESC2, active compounds read low",1.03
same,normalized growth,"locus YER002W, strain NOP16, active compounds read low",1.01
same,normalized growth,"locus YGR229C, strain SMI1, active compounds read low",1.03
same,normalized growth,"locus YJR075W, strain HOC1, active compounds read low",1.04
same,normalized growth,"locus YMR307W, strain GAS1, active compounds read low",1.01
same,normalized growth,"locus YNL128W, strain TEP1, active compounds read low",0.73 (active)
same,normalized growth,"locus YNL153C, strain GIM3, active compounds read low",0.124 (active)
same,normalized growth,"locus YNL175C, strain NOP13, active compounds read low",0.715 (active)
same,normalized growth,"locus YNL197C, strain WHI3, active compounds read low",0.429 (active)
same,normalized growth,"locus YNL224C, strain SQS1, active compounds read low",0.605 (active)
same,normalized growth,"locus YOR083W, strain WHI5 (second series), active compounds read low",0.442 (active)
